According to PubChem BioAssay (NCATS):
Results filed as inconclusive are left out. Values without a mark were called inactive. The source made the active and inactive calls. Calls come from the whole dose curve; as a rule, active = well fitted cell-killing curve with a large enough effect; inconclusive = small, poorly fitted or top-dose-only effect; inactive = flat fitted curve, though single readings scatter.

experiment: Cell Viability - LYMP2-002 (AID 977); conditions: LYMP2-002 lymphoblastoid cell viability, qHTS; series mostly up to 92.2 µM; activity change, negative = cytotoxic: at the top concentration;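 note: compound exposure lasted 24 h at 37 °C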
Text: NIH Chemical Genomics Center [NCGC]
NIH Molecular Libraries Screening Centers Network [MLSCN]
National Institutes of Environmental Health Sciences [NIEHS]
National Toxicology Program [NTP]
We have developed a 1536-well cell-based assay for quantitative high throughput screening (qHTS) against a number of cell lines to determine in vitro cytotoxicity of small molecules. This particular assay uses a human lymphoblastoid cell line (LYMP2-002) purchased from Coriell Institute for Medical Research.
NCGC Assay Protocol Summary:
The CellTiter-Glo luminescent cell viability assay (Promega) is a homogeneous method to measure the number of viable cells in culture. The end point readout of this assay is based on quantitation of intracellular ATP, an indicator of metabolic activity, using the luciferase reaction. Luciferase catalyzes the oxidation of beetle Luciferin to oxyluciferin and light in the presence of ATP. The luminescent signal is proportional to amount of ATP present.
Using the CellTiter-Glo luminescent cell viability assay, the amount of cellular ATP was measured in the lymphoblastoid cell line with complete culture medium following compound treatment for 24 hours. The assay was performed in opaque white Kalypsys 1536-well plates. In the screen, tetraoctylammonium bromide was used as positive control. Library compounds were measured for their ability to cause acute toxicity in the cell line, as reflected by a decrease in intracellular ATP levels, in a concentration-dependent manner. […] AC50 values were determined from concentration-response data modeled with the standard Hill equation.
qHTS protocol for CellTiter Glo lymphoblastoid cellular assay
[Step] [Parameter] [Value] [Description]
1. Reagent; 5 uL; 2500 lymphoblastoid cells/well
2. Time; 5 hr; 37 C incubation
4. Controls; 23 nL; Tetraoctylammonium bromide 6.4pM to 92 uM
5. Time; 24 hr; 37 C incubation
6. Reagent; 5 uL; CellTiter Glo reagent
7. Time; 30 min; Room Temperature
8. Detection; Luminescence; Viewlux plate reader
Keywords: cell viability, cytotoxicity, lymphoblastoid cell line, luminescence, NTPHTS, NTPHTS_NCGC, NIEHS, DSSTox, MLSMR, MLSCN, NIH Roadmap, qHTS, NCGC
Potency is the fitted concentration of half-maximal effect.

Compared with CCc1cc(C(N)=S)ccn1, NNC(=O)c1ccncc1 is lower in “activity change, negative = cytotoxic” value: -13.2% for the first, -15.5% for the second.

First: Cc1cc(NS(=O)(=O)c2ccc(N)cc2)no1
Second: Cc1noc(NS(=O)(=O)c2ccc(N)cc2)c1C
The “activity change, negative = cytotoxic” value of the first is higher: 11.5% for the first, 3.47% for the second.

First: Cc1ncc([N+](=O)[O-])n1CCO
Second: O=C(N[C@H](CO)[C@H](O)c1ccc([N+](=O)[O-])cc1)C(Cl)Cl
The “activity change, negative = cytotoxic” value of the first is higher: 8.25% for the first, -9.3% for the second.

Compared with COc1ccc2cc3[n+](cc2c1OC)CCc1cc2c(cc1-3)OCO2, Cc1ccnc2c1NC(=O)c1cccnc1N2C1CC1 is higher in “activity change, negative = cytotoxic” value: -29.5% for the first, -20.3% for the second.

Going from Cc1nnc(NS(=O)(=O)c2ccc(N)cc2)s1 to CC1=NN(c2ccccc2)C(=O)C1, the “activity change, negative = cytotoxic” value falls from 8.18% to -12%.

Compared with CC[C@H](C)C(=O)O[C@H]1C[C@@H](C)C=C2C=C[C@H](C)[C@H](CC[C@@H]3C[C@@H](O)CC(=O)O3)[C@H]21, C[C@]12C=CC(=O)C=C1CC[C@@H]1[C@@H]2C(=O)C[C@@]2(C)[C@H]1CC[C@]2(O)C(=O)CO is higher in “activity change, negative = cytotoxic” value: -27.1% for the first, -6.07% for the second.

Going from NC(N)=NC(N)=NCCc1ccccc1 to O=C(O)c1cc(=O)[nH]c(=O)[nH]1, the “activity change, negative = cytotoxic” value rises from -24.8% to -4.59%.

In the case of CN(C)c1ccc(C(=C2C=CC(=[N+](C)C)C=C2)c2ccc(N(C)C)cc2)cc1, the Potency is reported as 2.51 µM (active).
